Source: the supplement of paper PMC9694430
Structures can show the parent of a compound that is named as a salt.

Columns and labels:
Test in all cases: thermal shift delta Tm vs DMSO control; higher = stronger stabilization (binding)
Conditions in all cases: 12.5 µM; protein concentration 2 µM
[1] = system: LOC_OS01G01410-cb001
Method in brief: (§1)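 The melting temperature shift given here is a triplicate mean, measured against protein that received only DMSO. Melting temperatures came from Boltzmann fits of differential scanning fluorimetry data on E. coli-expressed, purified rice kinase domain constructs. Each 19.5 μl well contained 2 μM kinase, 100 mM potassium phosphate pH 7.5, 150 mM NaCl, 10% glycerol, 5 × SYPRO Orange and compound in DMSO. Plates were scanned from 25°C to 95°C at 0.05°C/s.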

[2] = system: LOC_OS01G02750-cb003
Method in brief: as §1

[3] = system: LOC_OS01G10900-cb004
Method in brief: as §1

[4] = system: LOC_OS01G13800-cb001
Method in brief: as §1

[5] = system: LOC_OS01G14860-cb001
Method in brief: as §1

[6] = system: LOC_OS01G21960-cb002
Method in brief: as §1

[7] = system: LOC_OS01G39600-cb002
Method in brief: as §1

[8] = system: LOC_OS01G48390-cb002
Method in brief: as §1

[9] = system: LOC_OS01G51400-cb002
Method in brief: as §1

[10] = system: T1, LOC_OS01G52050-cb004
T1 sequence (whole entry): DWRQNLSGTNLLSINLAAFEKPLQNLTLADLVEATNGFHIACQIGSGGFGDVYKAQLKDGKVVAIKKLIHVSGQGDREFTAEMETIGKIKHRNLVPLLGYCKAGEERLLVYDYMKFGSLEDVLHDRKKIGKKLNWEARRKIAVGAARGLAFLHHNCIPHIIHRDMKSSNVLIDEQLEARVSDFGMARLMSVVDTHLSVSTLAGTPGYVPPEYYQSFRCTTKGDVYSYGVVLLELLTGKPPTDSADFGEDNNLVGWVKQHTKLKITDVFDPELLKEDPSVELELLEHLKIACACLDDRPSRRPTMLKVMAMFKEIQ
Method in brief: as §1

Compound | thermal shift delta Tm [1] | thermal shift delta Tm [2] | thermal shift delta Tm [3] | thermal shift delta Tm [4] | thermal shift delta Tm [5] | thermal shift delta Tm [6] | thermal shift delta Tm [7] | thermal shift delta Tm [8] | thermal shift delta Tm [9] | thermal shift delta Tm [10]
CCc1cnn2c(NCc3ccc[n+]([O-])c3)cc(N3CCCC[C@H]3CCO)nc12 | 0.61 °C | 2.64 °C | 0.06 °C | 0.02 °C | 3.51 °C | 0.49 °C | -0.18 °C | 0.7 °C | 0.2 °C | 0.32 °C
Cc1cc(CS(=O)(=O)c2ccccc2)cc(OCc2ccc(CN3CCC[C@@H]3CO)cc2)c1 | 0.31 °C | 1.37 °C | 0.19 °C | -0.27 °C | -0.13 °C | 0.3 °C | -13.5 °C | 0.65 °C | 0.36 °C | -0.24 °C
CCS(=O)(=O)N1CC(CC#N)(n2cc(-c3ncnc4[nH]ccc34)cn2)C1 | 0.57 °C | 1.52 °C | 0.33 °C | 0.37 °C | 2.29 °C | 1.23 °C | 0.17 °C | 0.14 °C | 0.39 °C | 1.36 °C
CC(C)(C)c1cnc(CSc2cnc(NC(=O)C3CCNCC3)s2)o1 | 1.11 °C | 10.9 °C | 3.68 °C | 0.5 °C | 5.74 °C | 0.34 °C | 0.92 °C | 6.3 °C | 0.67 °C | 0.49 °C
Cc1nc2ccc(-n3ncc(C(=O)c4cc5ccccc5[nH]4)c3N)cc2[nH]1 | 0.79 °C | 1.12 °C | 0.9 °C | 0 °C | 0.41 °C | -0.17 °C | 0.82 °C | 1.08 °C | 0.05 °C | 1.9 °C
CS(=O)(=O)c1ccc(-c2cnc(N)c(C(=O)Nc3ccccc3)n2)cc1 | 1.64 °C | 0.51 °C | 0.6 °C | 0 °C | 5.11 °C | 1.15 °C | 1.65 °C | 0.08 °C | 0.3 °C | 0.77 °C
CN1CCN(c2ccc(OC(F)(F)F)c(Nc3ncc4c(n3)-c3c(c(C(N)=O)nn3CCO)CC4)c2)CC1 | 0.81 °C | 1.85 °C | 0.67 °C | -0.54 °C | 0.5 °C | 0.64 °C | 0.04 °C | -0.15 °C | 0.17 °C | 1.03 °C
NC(=O)c1ccc(N(C(N)=O)c2c(F)cccc2F)nc1-c1ccc(F)cc1F | 0.34 °C | 0.53 °C | 0.19 °C | -0.47 °C | -0.12 °C | 0.57 °C | -1.78 °C | 0.07 °C | 0.14 °C | -0.21 °C
O=C(NCCCNc1nc(Nc2cccc(NC(=O)N3CCCC3)c2)ncc1I)c1cccs1 | 4.61 °C | 2.64 °C | 1.85 °C | -0.09 °C | 5.77 °C | 3.44 °C | 8.52 °C | 2.91 °C | 1.38 °C | 10.7 °C
COc1cc(CCc2cc(NC(=O)c3ccc(N4CC(C)NC(C)C4)cc3)n[nH]2)cc(OC)c1 (stereo not given) | 1.93 °C | 0.89 °C | 7.96 °C | -0.99 °C | 0.38 °C | 0.1 °C | 0.43 °C | 6.33 °C | 0.35 °C | 0 °C
C[C@@H](Oc1ccc2[nH]nc(/C=C/c3cnn(CCO)c3)c2c1)c1c(Cl)cncc1Cl | 5.27 °C | 7.14 °C | 7 °C | -0.36 °C | 5.34 °C | 3.51 °C | 9.68 °C | 4.56 °C | 0.89 °C | 11.2 °C
O=C(NCc1ccccc1)c1csc(Nc2ccncn2)n1 [Thiazovivin] | 0.06 °C | 1.66 °C | 2.94 °C | 1.01 °C | 3.98 °C | 2.52 °C | 0.44 °C | 0.4 °C | 0.24 °C | 2.17 °C
C#Cc1cccc(Nc2ncnc3cc(OC)c(OCCCCCCC(=O)NO)cc23)c1 | 0.66 °C | 0.59 °C | 0.97 °C | 0.44 °C | 0.54 °C | 0.53 °C | 1.06 °C | 1.12 °C | 0.13 °C | 0.41 °C
C[C@H](NC(=O)c1c(N)nn2cccnc12)c1cc2cccc(C#Cc3cnn(C)c3)c2c(=O)n1-c1ccccc1 | -0.14 °C | 1.49 °C | -0.2 °C | 0 °C | 0.51 °C | 0.17 °C | 0.28 °C | 0.19 °C | 0.28 °C | 2.08 °C
CN(C)S(=O)(=O)c1ccc2c(c1)/C(=C/c1cc3c([nH]1)CCCC3)C(=O)N2 | 0 °C | 6.57 °C | 2.65 °C | 1.7 °C | 1.95 °C | 3.86 °C | 3.22 °C | 2.42 °C | 3.07 °C | 13 °C
Cc1cc(Nc2cc(Cl)nc(Oc3ccc([N+](=O)[O-])cc3)n2)n[nH]1 [Autophinib] | 2.53 °C | 3.49 °C | 2.92 °C | -0.1 °C | 7.77 °C | 1.42 °C | 1.82 °C | 4.13 °C | 0.51 °C | 5.57 °C
Nc1nc2cc(-c3ccc4ncc(C(=O)N5CCOCC5)n4c3)ccc2o1 [Serabelisib (INK-1117,MLN-1117,TAK-117)] | 0.8 °C | 1.57 °C | 2.36 °C | 0.43 °C | 1.16 °C | 0.81 °C | 0.1 °C | 0.39 °C | 0.34 °C | 3.87 °C
CC(C)CC(=O)Nc1n[nH]c2c1CN(C(=O)C1CCN(C)CC1)C2(C)C | 0.12 °C | 1.36 °C | 0.4 °C | 0.44 °C | 6.4 °C | 1.05 °C | -0.1 °C | 0.75 °C | 0.45 °C | 0.59 °C
O=C(Nc1cccc(Cl)c1)Nc1ncc(CCNc2ncnc3ccsc23)s1 [SNS-314 Mesylate] | 3.62 °C | 3.42 °C | 2.72 °C | 0.91 °C | 2.61 °C | 2.26 °C | 2.71 °C | 1.79 °C | 0.41 °C | 4.19 °C
CONC(=O)c1ccccc1Nc1cc(Nc2cc(C)nn2C(C)C)ncc1Cl | 0.19 °C | 1.48 °C | 0.57 °C | -0.17 °C | 0.66 °C | 0.75 °C | 4.21 °C | 1.49 °C | 0.4 °C | 3.96 °C
